According to PubChem BioAssay (NCATS):
Records with an inconclusive call do not appear. Unmarked numbers belong to inactive results. Active and inactive are the calls of the source. The call rests on the fitted dose curve; in most records, active means well fitted cell-killing curve with a large enough effect; inconclusive means small, poorly fitted or top-dose-only effect, or effect the other way; inactive means no such curve, though single readings can be large or run the other way. Peptide text beside a SMILES is read from it. * marks the point of attachment. Cbz = O=C(OCc1ccccc1)*

Assay: Quantitative highthroughput screen to assess conditional lethalithy of SEM cells grown in RPMI1640 with unreated serum (RPMI+s) (AID 1963883);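 on viability: 100% = DMSO wells and 0% = empty wells without cells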
Conditions: SEM B-ALL cells, CellTiter-Glo viability, 48 h; series mostly up to 45.8 µM; viability: at the top concentration
In short: (§1)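 Each medium arm—HPLM with 10% dialyzed FBS, or RPMI1640 with 5 mM glucose and 10% untreated or dialyzed FBS—was screened against an 11-point, 3-fold compound titration for 48 h at 37 °C, with CellTiter-Glo luminescence as endpoint.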
Further: nearly all actives have a fitted effect of over 35% in size.
Potency means the concentration at half of the fitted maximal effect.

Row | Structure (SMILES) | Potency | viability
1 | CCN1CCN(c2ccc(Nc3cc(N(C)C(=O)Nc4c(Cl)c(OC)cc(OC)c4Cl)ncn3)cc2)CC1 | 2090 nM (active) | 
2 | C[N+](C)(C)CC(=O)O |  | 109%
3 | COCCCN1CCC(NC(=O)c2cc(Cl)c(N)c3c2OCC3)CC1 |  | 80.2%
4 | CNC(=O)c1ccc(Nc2ncc(C(F)(F)F)c(NCc3nccnc3N(C)S(C)(=O)=O)n2)cc1 | 1050 nM (active) | 
5 | Cc1cc2c(s1)Nc1ccccc1N=C2N1CCN(C)CC1 |  | 87.5%
6 | CC1Cc2ccccc2N1NC(=O)c1ccc(Cl)c(S(N)(=O)=O)c1 (configuration not stated) |  | 103%
7 | Nc1[nH]c(=O)ncc1F |  | 96.9%
8 | CC1(C)O[C@H]2CC(=O)OC[C@]23[C@H]2CC[C@@]4(C)[C@H](c5ccoc5)OC(=O)[C@H]5O[C@]54[C@]2(C)C(=O)C[C@@H]13 |  | 90.7%
9 | O=C(/C=C\n1cnc(-c2cc(C(F)(F)F)cc(C(F)(F)F)c2)n1)NNc1cnccn1 | 588 nM (active) | 
10 | CCCc1cc(C(N)=S)ccn1 |  | 110%
11 | C=C1C(=O)[C@@]23C(CC[C@@H]1[C@H]2O)[C@@]12CO[C@]3(O)[C@@H](O)[C@@H]1C(C)(C)CC[C@@H]2O (some centres not stated) | 3720 nM (active) | 
12 | CCc1ccc(OCc2ccccc2C(=O)Nc2ccc3nc(C)cc(N)c3c2)cc1 | 10500 nM (active) | 
13 | CO[C@@H]1C(N(C)C(=O)c2ccccc2)C[C@H]2O[C@]1(C)n1c3ccccc3c3c4c(c5c6ccccc6n2c5c31)C(=O)NC4=O (some centres not stated) | 1870 nM (active) | 
14 | CC1(C)CCC(c2ccc(Cl)cc2)=C(CN2CCN(c3ccc(C(=O)NS(=O)(=O)c4ccc(N[C@H](CCN5CCOCC5)CSc5ccccc5)c(S(=O)(=O)C(F)(F)F)c4)cc3)CC2)C1 | 52.6 nM (active) | 
15 | CC(C)C[C@@H](C=O)NC(=O)[C@H](CC(C)C)NC(=O)[C@H](CC(C)C)NC(=O)OCc1ccccc1 (Cbz-Leu-Leu-Leu-aldehyde) | 332 nM (active) | 
16 | O=C(O)CCNC(=O)c1ccc(N=Nc2ccc(O)c(C(=O)O)c2)cc1 |  | 97.2%

Row | Structure (SMILES) | Potency | viability
17 | CN1CCN(c2ccc(C(=O)Nc3n[nH]c4ccc(Cc5cc(F)cc(F)c5)cc34)c(NC3CCOCC3)c2)CC1 | 5240 nM (active) | 
18 | COc1c(C)cnc(Cn2cnc3c(Cl)nc(N)nc32)c1C | 264 nM (active) | 
19 | CC1CCN(c2cc(N3CCN(C)CC3)ccc2NC(=O)c2cc(C#N)c[nH]2)CC1 |  | 79.5%
20 | C[C@H]1[C@@H](OC(=O)CCC(=O)O)O[C@@H]2O[C@@]3(C)CC[C@@H]4[C@H](C)CC[C@@H]1[C@@]24OO3 | 3720 nM (active) | 
21 | O=S(=O)(O)CCS |  | 107%
22 | COCCNCCCn1c(C(=O)CF)c(-c2ccc(C)cc2)c2c(N)ncnc21 | 166 nM (active) | 
23 | NCCCC(N)(C(=O)O)C(F)F (configuration not stated) |  | 108%
24 | Nc1[nH]nc2nnc(-c3c(-c4ccccc4)nn4ccccc34)cc12 | 23500 nM (active) | 
25 | COC(=O)C1C2CC3c4[nH]c5cc(OC)ccc5c4CCN3CC2CC(OC(=O)c2cc(OC)c(OC)c(OC)c2)C1OC (configuration not stated) |  | 97%
26 | Nc1nc2c(ncn2COC(CO)CO)c(=O)[nH]1 | 20900 nM (active) | 
27 | OC(CCN1CCCCC1)(c1ccccc1)C1CC2C=CC1C2 (configuration not stated) |  | 98.8%
28 | Cc1ccccc1-n1c(Cn2nc(-c3cccc(O)c3)c3c(N)ncnc32)nc2cccc(C)c2c1=O |  | 79.8%
29 | CCOc1ccccc1OCCNC(C)Cc1ccc(OC)c(S(N)(=O)=O)c1 (configuration not stated) |  | 95.4%
30 | Nc1nc(Nc2ccc(S(N)(=O)=O)cc2)nn1C(=O)c1c(F)cccc1F | 10500 nM (active) | 
31 | CNC(=O)c1nn(C)c2c1C(C)(C)Cc1cnc(Nc3ccc(N4CCN(C)CC4)cc3)nc1-2 | 372 nM (active) | 
32 | Cc1ccc(C(=O)Nc2cccc(C(F)(F)F)c2)cc1-c1ccc2nc(NCCN3CCOCC3)ncc2c1 | 4180 nM (active) | 

Assay: Quantitative highthroughput screen to assess conditional lethalithy of SEM cells grown in RPMI1640 with dialyzed fetal bovine serum (RPMI+ds) (AID 1963884);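 on viability: 100% = DMSO control wells and 0% = empty wells without cells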
Conditions: SEM B-ALL cells, RPMI+dialyzed FBS, CellTiter-Glo viability, 48 h; series mostly up to 45.8 µM; viability: at the top concentration
In short: as §1

Row | Structure (SMILES) | Potency | viability
33 | CCN1CCN(c2ccc(Nc3cc(N(C)C(=O)Nc4c(Cl)c(OC)cc(OC)c4Cl)ncn3)cc2)CC1 | 2640 nM (active) | 
34 | C[N+](C)(C)CC(=O)O |  | 87.6%
35 | COCCCN1CCC(NC(=O)c2cc(Cl)c(N)c3c2OCC3)CC1 |  | 88.6%
36 | O=C1NC(=O)C(c2cnc3ccccn23)=C1c1cn2c3c(cccc13)CN(C(=O)N1CCOCC1)CC2 | 7.4 nM (active) | 
37 | CC1Cc2ccccc2N1NC(=O)c1ccc(Cl)c(S(N)(=O)=O)c1 (configuration not stated) |  | 107%
38 | Nc1[nH]c(=O)ncc1F |  | 87.3%
39 | CC1(C)O[C@H]2CC(=O)OC[C@]23[C@H]2CC[C@@]4(C)[C@H](c5ccoc5)OC(=O)[C@H]5O[C@]54[C@]2(C)C(=O)C[C@@H]13 |  | 86.8%
40 | O=C(/C=C\n1cnc(-c2cc(C(F)(F)F)cc(C(F)(F)F)c2)n1)NNc1cnccn1 | 741 nM (active) | 
41 | CCCc1cc(C(N)=S)ccn1 |  | 96.2%
42 | CO[C@@H]1C(N(C)C(=O)c2ccccc2)C[C@H]2O[C@]1(C)n1c3ccccc3c3c4c(c5c6ccccc6n2c5c31)C(=O)NC4=O (some centres not stated) | 3720 nM (active) | 
43 | N#Cc1ccnc(Nc2cc(C3CCN(C4COC4)CC3)cc(N3CCC(F)(F)C3)n2)c1 | 9330 nM (active) | 
44 | CC1(C)CCC(c2ccc(Cl)cc2)=C(CN2CCN(c3ccc(C(=O)NS(=O)(=O)c4ccc(N[C@H](CCN5CCOCC5)CSc5ccccc5)c(S(=O)(=O)C(F)(F)F)c4)cc3)CC2)C1 | 52.6 nM (active) | 
45 | CC(C)C[C@@H](C=O)NC(=O)[C@H](CC(C)C)NC(=O)[C@H](CC(C)C)NC(=O)OCc1ccccc1 (Cbz-Leu-Leu-Leu-aldehyde) | 743 nM (active) | 
46 | CCCCS(=N)(=O)CCC(N)C(=O)O (configuration not stated) |  | 87.1%
47 | O=C(O)CCNC(=O)c1ccc(N=Nc2ccc(O)c(C(=O)O)c2)cc1 |  | 94.5%
48 | CC(O)(C#Cc1ccc2c(c1)N(c1nc(N)ncc1Cl)CC2)c1nccs1 (configuration not stated) |  | 51.5%
49 | CN1CCN(c2ccc(C(=O)Nc3n[nH]c4ccc(Cc5cc(F)cc(F)c5)cc34)c(NC3CCOCC3)c2)CC1 | 3710 nM (active) | 
50 | COc1c(C)cnc(Cn2cnc3c(Cl)nc(N)nc32)c1C | 296 nM (active) | 
51 | CCN(c1ccccc1)c1cc(NC)[n+](C)c(C)n1 |  | 101%
52 | CC1CCN(c2cc(N3CCN(C)CC3)ccc2NC(=O)c2cc(C#N)c[nH]2)CC1 |  | 85%
53 | C[C@H]1[C@@H](OC(=O)CCC(=O)O)O[C@@H]2O[C@@]3(C)CC[C@@H]4[C@H](C)CC[C@@H]1[C@@]24OO3 | 4180 nM (active) | 
54 | O=S(=O)(O)CCS |  | 122%
55 | COCCNCCCn1c(C(=O)CF)c(-c2ccc(C)cc2)c2c(N)ncnc21 | 743 nM (active) | 
56 | NCCCC(N)(C(=O)O)C(F)F (configuration not stated) |  | 95.3%
57 | COC(=O)C1C2CC3c4[nH]c5cc(OC)ccc5c4CCN3CC2CC(OC(=O)c2cc(OC)c(OC)c(OC)c2)C1OC (configuration not stated) |  | 83.5%
58 | OC(CCN1CCCCC1)(c1ccccc1)C1CC2C=CC1C2 (configuration not stated) |  | 105%
59 | CCOc1ccccc1OCCNC(C)Cc1ccc(OC)c(S(N)(=O)=O)c1 (configuration not stated) |  | 106%
60 | Nc1nc(Nc2ccc(S(N)(=O)=O)cc2)nn1C(=O)c1c(F)cccc1F | 9350 nM (active) | 
61 | CNC(=O)c1nn(C)c2c1C(C)(C)Cc1cnc(Nc3ccc(N4CCN(C)CC4)cc3)nc1-2 | 418 nM (active) | 
62 | Cc1ccc(C(=O)Nc2cccc(C(F)(F)F)c2)cc1-c1ccc2nc(NCCN3CCOCC3)ncc2c1 | 4180 nM (active) | 
